PTHR1 agonist – PTHR1 (human) receptor agonism | HEK293 GP2 PTHR1 cells, GloSensor cAMP luminescence, 1 h | Potency, µM (titrated, usually from 115 µM), for the others: top-dose activation, usual class: activators | hit rate 0.075% among 410,000 | AID 743266; further: potency means the concentration at half of the fitted maximal effect; nearly all actives have a fitted effect of over 55% in size
Target sequence (Q03431 whole entry, looked up): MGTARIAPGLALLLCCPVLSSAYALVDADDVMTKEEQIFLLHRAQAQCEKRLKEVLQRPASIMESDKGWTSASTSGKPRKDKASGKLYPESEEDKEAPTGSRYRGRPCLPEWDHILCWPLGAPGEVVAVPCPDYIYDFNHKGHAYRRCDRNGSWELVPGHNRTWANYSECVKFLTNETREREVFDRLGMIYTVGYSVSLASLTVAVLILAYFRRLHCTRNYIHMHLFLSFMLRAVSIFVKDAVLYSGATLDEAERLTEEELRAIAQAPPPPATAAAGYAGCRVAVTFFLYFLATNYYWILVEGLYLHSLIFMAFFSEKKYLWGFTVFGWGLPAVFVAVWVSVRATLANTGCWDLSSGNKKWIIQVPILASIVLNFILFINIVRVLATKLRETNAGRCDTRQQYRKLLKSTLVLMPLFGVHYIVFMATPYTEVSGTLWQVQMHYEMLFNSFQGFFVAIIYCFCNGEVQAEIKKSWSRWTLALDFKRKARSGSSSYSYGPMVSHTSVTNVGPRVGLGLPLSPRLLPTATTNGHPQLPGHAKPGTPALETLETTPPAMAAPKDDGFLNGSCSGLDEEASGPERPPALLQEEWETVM
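HEK-293-derived GP2 cells expressing PTHR1 and a GloSensor cAMP reporter, 3,000/well, plated overnight, given luciferin plus IBMX (each 0.5 mM as added) for 1 h at 37 °C, then compound for 1 h at 37 °C. Luminescence was read after 15 min at room temperature.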
HEK293 tox – cytotoxic in the GLP-1 receptor inverse agonist counter-screen | HEK293 cAMP-luciferase reporter cells, luminescence, 24 h | AID 624418 | Potency, µM (doses to about 38.3 µM), for the others: at the top dose activity change, negative = inhibition, hits mostly inhibitors | hit rate 0.13% among 410,000;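 further: loss of luciferase light is scored as toxicity; potency means the concentration at half of the fitted maximal effect; on the % scale 0 is the no-effect control and ±100 the full control effect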
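Quantitative HTS format, 1536 wells, 200 cells/uL seeded. Compounds: 23 nL, 24 h, 37 °C. Detection: luciferase reagent, luminescence at 12 min RT; decreased signal taken as cytotoxic.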
TRHR enhancer-1 – allosteric enhancers of human TRH receptor. P34981. TRHR cells, fluo-8 calcium fluorescence, EC20 TRH enhancement. enhancement, % at 2 µM. hit rate 0.66% among 360,000. AID 493056; in the data active means enhancement above about 30%; further: 0% is about no effect
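TRHR-expressing cells loaded with fluo-8 calcium dye were read kinetically (ex 480/em 530) during compound addition, then stimulated with an EC20 of TRH (10 nM final). Enhancement of the Gq-mediated intracellular calcium response was scored.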
GLP1R inv ag – inverse agonists of human GLP-1 receptor; P43220; HEK293 GLP-1R CRE-luciferase, luminescence, 24 h; GLP-1R form is constitutively active; Potency, µM (titrated, usually from 38.3 µM), without a hit: top-dose activity change, negative = inhibition, actives largely listed as inhibitors; hit rate 1.6% among 410,000; AID 624417; further: potency means the concentration at half of the fitted maximal effect; on the % scale 0 is the no-effect control and ±100 the full control effect; nearly all actives have a fitted effect of over 55% in size
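qHTS in 1536-well format: reporter HEK293 cells expressing constitutive GLP-1R activity in DMEM + 10% Nu serum, 24 hr with compounds at 37 deg C, luminescence read after 12 min with detection reagent.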
GLP-1R agonist – activates the human GLP-1 receptor | HEK293 GLP-1R CRE-luciferase, luminescence, 4-6 h; cells express a hypersensitive GLP-1R form | Potency, µM (doses to about 45.6 µM), inactives show top-dose activation, usual class: activators | hit rate 0.007% among 380,000 | AID 624172; further: potency means the concentration at half of the fitted maximal effect; % of control where 0% means no effect
TRHR agonist-1 – TRH receptor (human) agonism. P34981. TRHR cells, calcium flux fluo-8, FDSS agonist mode. activation, % at 2 µM. hit rate 0.18% among 360,000. AID 493084; in the data active means activation above about 30%; further: 0% is about no effect
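TRHR-expressing cells, plated overnight in medium with 10% serum, were loaded with fluo-8 calcium dye at room temperature. After a 10 s baseline, library compound was pin-added and calcium release was recorded kinetically (ex 480/em 530) as agonist response.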
TRHR enhancer-2 – confirmation of human TRH receptor allosteric enhancers | shares compounds with TRHR enhancer-1 | TRH receptor cell assay, enhancer confirmation qHTS | activity change, negative = inhibition, % at 46.1 µM | 970 tested, under 10 active;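 further: compound effect scored on response to added TRH at EC20 of 10 nM; 0% is about no effect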
TRHR agonist-2 – confirmation of human TRH receptor agonists; shares compounds with TRHR enhancer-1; TRHR-expressing cells, agonist activation read-out; Potency, µM (series often up to 46.1 µM), inactives show at the highest dose activation, most hits filed as activators; hit rate 8% among 970; further: potency means the concentration at half of the fitted maximal effect; 0% is about no effect; nearly all actives have a fitted effect of over 75% in size
* marks the source's active call; other numbers are inactive results; i = inactive; ? = inconclusive; / = no result given; [ ] = dose if it differs, or a comment. The list is not random: actives were taken first. Their share in the collection is about 2.4%. Unless noted, the call rests on the fitted dose curve; in most records, active means well fitted curve in the direction sought with a large enough effect; inconclusive means small, poorly fitted or top-dose-only effect, or another doubt; inactive means no such curve, though single readings can be large; an effect the other way counts as inactive or inconclusive.

SMILES	PTHR1 agonist	HEK293 tox	TRHR enhancer-1	GLP1R inv ag	GLP-1R agonist	TRHR agonist-1	TRHR enhancer-2	TRHR agonist-2
CCCCc1cc(=O)oc2cc(OCC(=O)N(CC)CC)c(Cl)cc12	-32%	-12%	66*	?	-2%	0	-5	0%
CSc1ncc(Cl)c(C(=O)N(Cc2ccc(N(C)C)cc2)Cc2ccco2)n1	i	-9%	-8	?	/	0	/	/
COCCN1CCN(Cc2cn(C)nc2-c2ccc(Oc3ccccc3)cc2)CC1	-23%	-1%	44*	-39%	8%	0	-5	2%
COc1cccc(CNc2nc3cc(-c4ccccc4CO)sc3c(=O)n2C)c1	?	-17%	/	?	5%	/	/	/
O=C(Cn1cncn1)c1ccccc1Br	-13%	5%	44*	24%	14%	0	-1	1%
CN(C(=O)c1cccc(S(=O)(=O)N2CCCCC2)c1)C1CCS(=O)(=O)C1 (configuration not stated)	i	-1%	-6	15%	-14%	0	/	/
COC(=O)CC1C(=O)NCCN1C(=O)c1c(F)cccc1F (configuration not stated)	i	6%	-1	10%	7%	1	/	/
CCCCCCn1ccc(=N)cc1	-45%[57.5 µM]	-26%	1	?	-1%	0	/	/
CCOc1ccc(-c2nc(-c3cccs3)c(CC(=O)O)s2)cc1OC	-22%	-2%	0	33%	9%	0	/	/
COC(=O)c1nnn(-c2nc(N(C)C)nc(N(C)C)n2)c1C	-13%	5%	57*	12%	3%	-1	-4	-1%
CCOC(=O)C1=C(O)/C(=C/c2cc(OC)c(O)c(OC)c2)SC1=Nc1ccc(OC)cc1	-14%	3%	8	85%	20%	27	-1	?
Cc1cc(C)n(-c2nc3nonc3nc2-n2nc(C)cc2C)n1	-6%	-8%	54*	0%	-5%	0	-4	4%
COc1cccc(OC)c1C(=O)Nc1ccc2c(c1)N(S(=O)(=O)c1cccs1)CCC2	-17%	0%	4	-39%	9%	0	/	/
COc1ccccc1N1CCN(Cc2nc3ccsc3c(=O)[nH]2)CC1	i	-4%	-6	8%	-14%	3	/	/
Cc1ccccc1OCC(O)CN1CCCCC1 (configuration not stated)	-13%	?	43*	12%	-5%	0	-5	1%
COc1ccc(-c2nc3ccccc3c(=O)[nH]2)cc1	-1%	-18%	0	-27%	1%	2	/	/
Nn1c(N2CCCCC2)nc2ccccc21	i	-14%	71*	-2%	-3%	0	-1	4%
O=C(O)CSc1nnc(COc2ccccc2)n1-c1ccccc1	i	-21%	6	7%	-4%	-1	/	/
COc1cc(/C=C2/SC(=S)N(Cc3ccccc3)C2=O)ccc1OS(C)(=O)=O	i	0%	0	2%	9%	1	/	/
CCc1nc(SC)[nH]c(=O)c1C	i	0%	43*	11%	-5%	-1	-1	0%
COc1ccccc1N1CCN(Cc2nc3ccccc3[nH]2)CC1	i	5%	50*	-11%	2%	0	5	-1%
CCOC(=O)C1CCCN(c2nc3ccccc3nc2C(C#N)C(=O)OC(C)C)C1 (configuration not stated)	-22%	101%	-7	13%	5%	42*	1	?
O=C(NCc1cccc(CNC(=O)C(=O)NCC2CCCO2)c1)C(=O)NCC1CCCO1 (configuration not stated)	-11%	2%	42*	9%	-1%	1	1	-1%
CCOc1ccc(NC(=O)CCC(=O)NNC(=O)c2ccccc2Cl)cc1	i	?	-1	9%	0%	0	/	/
CC1(C)C2CCC1(CS(=O)(=O)N1CCC(C(N)=O)CC1)C(=O)C2 (configuration not stated)	11%	-10%	2	12%	0%	1	/	/
SMILES	PTHR1 agonist	HEK293 tox	TRHR enhancer-1	GLP1R inv ag	GLP-1R agonist	TRHR agonist-1	TRHR enhancer-2	TRHR agonist-2
CCCc1cc(=O)oc2c(C)c(OCC(=O)NCCN3CCOCC3)ccc12	-38%	3%	54*	53%	9%	-1	7	-1%
O=C(O)CSc1nnc(Cc2cccc3ccccc23)n1-c1cc(C(F)(F)F)cc(C(F)(F)F)c1	-14%	-9%	-4	?	-1%	1	/	/
CS(=O)(=O)c1ccc(-c2sc3cc4c(cc3c2C(=O)NN2CCOCC2)OCO4)cc1	-14%	38%	/	3%	-9%	/	/	/
CCOc1ccc(NC(=O)c2ccc(F)c(S(=O)(=O)N3CCCC3)c2)cc1	-45%	3%	/	?	7%	/	/	/
O=C(N/N=C/c1c(O)ccc2ccccc12)c1ccc(Br)o1	-17%	37%	4	?	-4%	51*	1	18µM*
COC(=O)C(CCSC)NC(=O)Cn1ncc2c(=O)oc3ccc(C)cc3c21 (configuration not stated)	i	-27%	-4	0%	1%	1	/	/
O=C(O)C[C@H]1c2cc(F)ccc2S(=O)(=O)N1Cc1ccccc1	i	-14%	/	-9%	-1%	/	/	/
O=C(Nc1ncccn1)C12CC3CC(CC(C3)C1)C2	i	13%	-4	3%	6%	0	/	/
CCOC(=O)c1nc(C)nc(Sc2n[nH]c(-c3ccc(C(C)(C)C)cc3)n2)c1C	i	-14%	-5	10µM*	-7%	2	/	/
CCc1cc(-c2n[nH]c(C)c2-c2nc(C)cs2)c(O)cc1OC	-27%	9%[7.66 µM]	45*	-17%[7.66 µM]	20%	1	?	2%
COc1cc(OC)cc(C(=O)NC(=S)Nc2cccnc2)c1	0%	8%	2	1%	13%	-1	/	/
O=C(O)c1ccccc1-c1ccccc1C(=O)NCc1ccccc1F	i	2%	-3	3%	-1%	1	/	/

Compound activity from PubChem.
